The record followed here is PubChem BioAssay (NCI).

The structures appear in SMILES notation. About 83,000 compounds went through this panel and 20% of them were active in at least one assay; those are over-represented in the sample as a whole.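 Values shown are percent growth following 48 h exposure of cells in 96-well plates to a single concentration of compound; below 10 was considered active.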 A number with no mark means an inactive call. Active and inactive are the calls of the source.

Among the test systems are SR leukemia; RPMI-8226 leukemia; OVCAR-8 ovarian; OVCAR-5 ovarian; OVCAR-4 ovarian; SK-OV-3 ovarian; IGROV1 ovarian; OVCAR-3 ovarian; HS 578T breast; NCI/ADR-RES ovarian; T-47D breast; MDA-MB-435 melanoma; MCF7 breast; HCT-116 colon; HCC-2998 colon; KM12 colon; SW-620 colon; BT-549 breast.
Holding throughout (assay): NCI-60 one-dose screen, 48 h (100 = growth as untreated, 0 = no growth, -100 = all killed)
What all share (details): 10 µM unless noted

As to `COc1cccc(-c2nn(-c3ccccc3)cc2-c2ccnc(NCCNS(=O)(=O)c3ccccc3)c2)c1`, the growth is 12.7% in the experiment on SR leukemia; 19.1% in the experiment on RPMI-8226 leukemia; 27.7% in the experiment on OVCAR-8 ovarian; 72.3% in the experiment with OVCAR-5 ovarian; 39.3% with OVCAR-4 ovarian; 43.3% with SK-OV-3 ovarian. Also, the growth in the experiment on IGROV1 ovarian was 33.6%; with OVCAR-3 ovarian, 42.6%; with HS 578T breast, 46.7%; in the experiment on NCI/ADR-RES ovarian it was 23.3%; in the experiment with T-47D breast, 4.18% (active); in the experiment on MDA-MB-435 melanoma, 10.7%. The growth is 14.9% in the experiment on MCF7 breast, 29.4% with HCT-116 colon, 26.8% with HCC-2998 colon and 21.7% in the experiment on KM12 colon.
In the case of `COc1ccc(NC(=O)c2ccc3c(c2)nc(-c2cc4ccccc4[nH]c2=O)n3-c2cc(C(C)(C)C)[nH]n2)cc1`, the growth in the experiment on SR leukemia was 84.8%; in the experiment on RPMI-8226 leukemia it was 83.9%; with OVCAR-8 ovarian, 97.6%; with OVCAR-5 ovarian, 95.9%; in the experiment with OVCAR-4 ovarian, 86.5%; with SK-OV-3 ovarian, 111%. Besides, the growth in the experiment with IGROV1 ovarian is 80.7%; in the experiment on OVCAR-3 ovarian, 100%; in the experiment on HS 578T breast, 80.9%; in the experiment with NCI/ADR-RES ovarian, 103%; in the experiment with T-47D breast it was 78.9%; with MDA-MB-435 melanoma it was 92.5%. In addition, the growth was 102% in the experiment on SW-620 colon; 81.3% in the experiment with MCF7 breast; 86% in the experiment with HCT-116 colon; 105% in the experiment on HCC-2998 colon; 90.5% in the experiment on KM12 colon.
With `O=C(/C=C/c1cccc2ccccc12)Nc1ncc(Cc2ccccc2)s1`, the growth was 13.1% in the experiment on SR leukemia; 8.58% (active) in the experiment on RPMI-8226 leukemia; 29% in the experiment on OVCAR-8 ovarian; 22.7% with OVCAR-5 ovarian; 6.74% (active) with OVCAR-4 ovarian; 20.9% in the experiment with SK-OV-3 ovarian. The growth was 15.8% in the experiment with IGROV1 ovarian; -17.8% (active) with OVCAR-3 ovarian; 12.7% with HS 578T breast; 16% in the experiment with T-47D breast; 24.8% in the experiment on BT-549 breast; -64.7% (active) in the experiment with MDA-MB-435 melanoma. In addition, the growth in the experiment with SW-620 colon was 13.7%; in the experiment on MCF7 breast, 10.8%; in the experiment with HCT-116 colon, 8.93% (active); with HCC-2998 colon, 54.3%; in the experiment with KM12 colon, 15.8%.
On to `CC(C)(C)c1ccc(OCCCCCCCN2CCNCC2)cc1`, for which the growth in the experiment with SR leukemia was -10.4% (active); in the experiment with RPMI-8226 leukemia, -17% (active); with OVCAR-8 ovarian, 71.3%; in the experiment on OVCAR-5 ovarian, 68.5%; with OVCAR-4 ovarian, 54%; with SK-OV-3 ovarian, 81.5%. For the same molecule, the growth is 52% with IGROV1 ovarian; 62% in the experiment on OVCAR-3 ovarian; 24.9% in the experiment on HS 578T breast; 6.54% (active) with T-47D breast; 69.7% in the experiment with BT-549 breast; 50.8% in the experiment on MDA-MB-435 melanoma. Moreover, the growth in the experiment on SW-620 colon is -31.9% (active); with MCF7 breast, -20.1% (active); in the experiment with HCT-116 colon, -1.04% (active); in the experiment on HCC-2998 colon, -4.86% (active); with KM12 colon, 36.1%.
For `O=C1C(=O)c2ccccc2C(O)=C1CCCc1ccc(C2CCCCC2)cc1`, the growth in the experiment on SR leukemia was 35.6%; in the experiment with RPMI-8226 leukemia, 21.1%; in the experiment on OVCAR-8 ovarian, 51.4%; in the experiment on OVCAR-5 ovarian, 61.7%; in the experiment with OVCAR-4 ovarian, 58.2%; in the experiment on SK-OV-3 ovarian it was 56.6%. Moreover, the growth in the experiment with IGROV1 ovarian was 51.3%; in the experiment on OVCAR-3 ovarian, 18%; in the experiment on HS 578T breast, 53.4%; with NCI/ADR-RES ovarian, 42.8%; in the experiment with T-47D breast, 44%; in the experiment on MDA-MB-435 melanoma, 53.7%. Besides, the growth is 36.8% in the experiment with SW-620 colon; 32.9% in the experiment with MCF7 breast; 19.4% in the experiment on HCT-116 colon; 29.5% in the experiment on HCC-2998 colon; 24.2% in the experiment with KM12 colon.
Turning to `CN1CCN(c2nc(-c3csc(-c4cccs4)n3)cc3ccccc23)CC1`, the growth in the experiment with SR leukemia was 2.45% (active); in the experiment on RPMI-8226 leukemia it was 13.3%; in the experiment on OVCAR-8 ovarian, 75.6%; with OVCAR-5 ovarian, 87.7%; in the experiment on OVCAR-4 ovarian it was 57.9%; with SK-OV-3 ovarian, 90.8%. The growth in the experiment on IGROV1 ovarian is 23.1%; in the experiment with OVCAR-3 ovarian it was 39.9%; in the experiment with HS 578T breast, 71.3%; in the experiment on NCI/ADR-RES ovarian, 70.8%; in the experiment on T-47D breast, 52.1%; with MDA-MB-435 melanoma, 12.2%. The growth was 9.06% (active) with SW-620 colon, 46.7% in the experiment on HCT-116 colon, -38.2% (active) with HCC-2998 colon and 5.42% (active) with KM12 colon.
In the case of `COc1cnc2c(c1)C(=O)c1c-2n(CCCNCCN2CCOCC2)c(=O)c2cc([N+](=O)[O-])ccc12`, the growth with SR leukemia was -0.128% (active); with RPMI-8226 leukemia, -14.5% (active); in the experiment on OVCAR-8 ovarian, 2.29% (active); in the experiment with OVCAR-5 ovarian, 15.3%; with OVCAR-4 ovarian, -13.5% (active); with SK-OV-3 ovarian it was -12.9% (active). The growth is 15.6% in the experiment with IGROV1 ovarian; -25.9% (active) in the experiment on OVCAR-3 ovarian; 26.7% in the experiment with HS 578T breast; 7.12% (active) in the experiment with NCI/ADR-RES ovarian; 15.7% with T-47D breast; 13.7% with MDA-MB-435 melanoma. Moreover, the growth in the experiment on SW-620 colon was -55.2% (active); with MCF7 breast, 3.37% (active); in the experiment on HCT-116 colon, -60.4% (active); in the experiment with HCC-2998 colon, -73.3% (active); in the experiment with KM12 colon, -38.1% (active).
Turning to `Cc1ccc(S(=O)(=O)Nc2ccc(-c3cc(-c4cccc(F)c4)c(C#N)c(=O)[nH]3)cc2)cc1`, the growth in the experiment with SR leukemia is 54.9%; in the experiment with RPMI-8226 leukemia, 19.4%; in the experiment with OVCAR-8 ovarian, 80.1%; with OVCAR-5 ovarian, 99.9%; in the experiment with OVCAR-4 ovarian, 67%; with SK-OV-3 ovarian, 99.7%. In addition, the growth was 73.1% with IGROV1 ovarian; 82.6% with OVCAR-3 ovarian; 89.7% in the experiment on HS 578T breast; 90.7% with NCI/ADR-RES ovarian; 41.9% in the experiment on T-47D breast; 96.3% in the experiment on MDA-MB-435 melanoma. Also, the growth with SW-620 colon is 73.5%; in the experiment with MCF7 breast, 16.9%; with HCT-116 colon, 8.61% (active); in the experiment on HCC-2998 colon it was 104%; with KM12 colon it was 72.9%.
